# Source: PubChem
# The sample as a whole holds a higher share of hits than the screen did.
# Pf Dd2 inh = blocks in vitro growth of P. falciparum Dd2 | 120,000 compounds, 4.3% hits | Potency, µM (highest dose often 28.9 µM), actives largely listed as inhibitors | P. falciparum Dd2 growth, SYBR Green, 72 h; active = well fitted inhibition curve with a large enough effect; also: nearly all actives have a fitted effect of over 65% in size
#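 Readout: SYBR Green fluorescence, 485 nm excitation, 535 nm emission, after ~16 h lysis at 37C. Before that, Dd2-infected red cells (2.5% hematocrit) grew 72 h with compound, 29 uM top final concentration.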
# A number is an active result; . = inactive; [ ] = another dose, or the depositor's remark.
SMILES,Pf Dd2 inh
Cc1cc(C)n(CCc2nc3c4ccccc4nc(N4CCN(c5ccccc5F)CC4)n3n2)n1,.
CC(=O)N1CC2(Cc3ccccc31)CN(C(=O)c1ccc(Cl)cc1)C2,.
COCc1nc(C2CCCN(C(=O)c3cc(OC)cc(OC)c3)C2)no1 (centres undefined),.
Cc1c(C(=O)OC(C)C)sc(NC(=O)C2c3ccccc3Oc3ccccc32)c1C(=O)OC(C)C,2.2µM
CCOc1ccc(C2Cn3nnc(-c4nc(-c5ccc(OC)cc5)no4)c3CO2)cc1 (centres undefined),.
CCOCc1nc(C2CCCN(C(=O)c3ccncc3)C2)no1 (centres undefined),.
CSc1nc(Nc2ccc(C)cc2C)cc(-c2ccccc2)n1,.
COc1ccc(C(=O)NCC(c2ccc3c(c2)OCO3)N2CCOCC2)cc1 (centres undefined),.
CC(C)c1ccc(NC2=N[C@H]3[C@@H](O)[C@H](O)C[C@H](C(=O)NCCN4CCOCC4)[C@H]3S2)cc1,.
CCc1nc(-c2c3n(c(=O)n(Cc4cc(F)ccc4F)c2=O)CCCC3)no1,.
Cc1c(-c2ccccc2)c(=O)oc2ccc(OC(=O)N3CCOCC3)cc12,.
C=CCCC(CN1CCOCC1)Oc1ccc(-c2ccccc2)nn1 (centres undefined),.
Cc1ccc(-c2nnn3c2nc(N2CCC(C)CC2)c2ccccc23)cc1,.
Cc1ncoc1C(=O)N1CCC(c2noc(-c3cccnc3)n2)C1 (centres undefined),.[5.79 µM]
CC(C)c1nc(C(=O)N2CCC(CCC(=O)Nc3ccc4c(c3)OCCO4)CC2)cs1,.
CCCNC(=O)c1cc2sc(C)c(CN3CCCCC3)c2[nH]1,.
COCCCNC(=O)c1ccnc(-c2nnc3ccc(N(C)C)nn23)c1,.
Cc1ccc(Nc2c(-c3ccccc3O)nc3cc(C)ccn23)cc1,5.6µM
CCC(=O)N1Cc2ccccc2CC2(CCCN2Cc2cccnc2)C1 (centres undefined),.
CCOC(=O)c1oc2ccc(S(=O)(=O)n3nc(-c4cc(OCC)c(OCC)c(OCC)c4)cc3N)cc2c1C,10µM
CCn1cc(C(=O)NCCc2ccccc2)c(=O)c2cc(S(=O)(=O)N3CCOCC3)ccc21,.
CCOc1cccc(CNC(=O)c2noc(-c3ccc(C)cc3)n2)c1,.
CCc1ccccc1NC(=O)c1sc(-n2nc(C)c(Cc3ccc4c(c3)OCO4)c2C)nc1C,3.98µM
CCOc1ccc(N2CC(c3nc4ccccc4n3CCOc3ccccc3OC)CC2=O)cc1 (centres undefined),13µM
Cc1cc(-c2nc(CC(C)C)nn2-c2ccccn2)cc(S(N)(=O)=O)c1C,.
SMILES,Pf Dd2 inh
COc1cc(-c2onc(C)c2C(=O)NCCc2ccc(F)cc2)cc(OC)c1OC,.
CN1CCN(c2nc3c(c(=O)[nH]2)CCN(Cc2ccc(F)cc2F)CC3)CC1,.[5.79 µM]
CC(C)NC(=O)N1CCCC1c1noc(CCC(=O)NC2CC2)n1 (centres undefined),.
CC(C)c1ccc(NC(=O)c2cnn3c(C(F)F)cc(-c4ccccc4)nc23)cc1,5.01µM
COCCN1C(=O)c2ccccc2C(C(=O)NCCc2ccc(OC)cc2)C12CCCC2 (centres undefined),.
CCN(CC)C(=O)C1CCN(S(=O)(=O)c2c(C)noc2/C=C/c2cccc(OC)c2)CC1,.
COc1ccc(CNC(=O)CC2CCCN(c3cnn(CC4CC4)c(=O)c3)C2)cc1 (centres undefined),.
CC(C)CN(CC1CN(C(=O)Nc2ccccc2)CCO1)C(=O)c1ccccc1F (centres undefined),.
Cc1nn(C)cc1C(=O)N1CC[C@H](N2CCN(C)CC2)[C@H](CCCO)C1,.
COc1cccc(CN2CCOC3(CCN([S+](=O)([O-])c4c(C)noc4C)CC3)C2=O)c1,.
Cc1ccc(CCNC(=O)c2ccc3c(c2)N(Cc2ccc(F)cc2)CCS3)cc1,.
CN1CCCCCCN(C(=O)c2ccc3ccccc3n2)[C@H]2CCC[C@H]2C1=O,6.31µM
CC(=O)Nc1ccc(NC(=O)c2cc3sc(C)c(CN4CCCCC4)c3[nH]2)cc1,2.2µM
Cc1ccc(N2CC(c3noc(C4(c5ccccc5)CC4)n3)CC2=O)cc1 (centres undefined),.
N#Cc1c(Nc2cccc(F)c2)sc(C(=O)c2ccc(Cl)cc2)c1N,.
CN(C)[C@H]1C[C@@H](Cc2cc(CCO)on2)C1(C)C,.
CSc1ccc(Cn2nnc(C(=O)Nc3ccc(C)cc3Cl)c2N)cc1,.
Cn1cc(S(=O)(=O)c2cccc(Cl)c2)c(=O)c2cc(F)c(N3CCN(c4ccccc4)CC3)cc21,.
CCc1nnc([C@@H]2CC(F)(F)CN2C(=O)CCn2cc(C)cn2)o1,.
Cc1ccc(C)c(OCCn2cc(C(=O)c3ccco3)c3ccccc32)c1,1µM
CC(C)c1ccc(NC(=O)c2ccc3c(c2)CCCN3S(C)(=O)=O)cc1,.
CCN1CCN(C(c2ccc(OC)cc2)c2c(O)cc(C)n(CCOC)c2=O)CC1 (centres undefined),.
O=C(C1CC1)N1CCc2cc(Br)cc(S(=O)(=O)Nc3ccc(F)c(F)c3)c21,.
C#CCN(C)Cc1nc(C2(O)CCN(C3CCC3)CC2)cs1,10µM
COc1cccc(NCc2nnc3n2CCCCC3)c1,.
SMILES,Pf Dd2 inh
COc1cccc(CC(=O)N2CCC(c3n[nH]c(=O)n3Cc3ccc(F)cc3)CC2)c1,.
Cc1ccc(C(=O)N2CCC(N3C(=O)C(O)C34CCCCC4)CC2)s1 (centres undefined),.
O=C(c1ccccc1F)N1CCCC(c2noc(COc3ccccc3)n2)C1 (centres undefined),.
COc1ccc(-c2cc3ccc(O)c(CN4CCN(C)CC4)c3oc2=O)cc1OC,11.2µM
CCN1C(=O)CN(C(=O)c2cccnc2)CC12CCOCC2,.
O=C1CC(c2ccccc2)N(C(=O)c2cccs2)CCCCCN1 (centres undefined),.
CCN1CCN(CCCNC(=O)c2cnn(-c3ccc(C)cc3)c2C2CCN(C(=O)OC(C)(C)C)CC2)CC1,.
CCCCOc1c(CNC(C)c2ncccc2C)cccc1OC (centres undefined),5.6µM
COc1cc(C2c3c(-c4cc(C)ccc4O)n[nH]c3C(=O)N2Cc2cccnc2)cc(OC)c1OC (centres undefined),.
O=C(COc1ccc(F)cc1)N1CCC(n2cc(-c3nc(C4CC4)no3)nn2)C1 (centres undefined),5.6µM
CCOCCCNC(=O)N1CCC(OC2CCN(S(C)(=O)=O)CC2)CC1,.
O=C(NC1CCCCC1)N1Cc2[nH]cnc2C[C@H]1c1nc(-c2ccc3ccccc3c2)no1,.
CCN(CC)Cc1nc(C2(O)CCN(C3CCCC3)CC2)cs1,.
Cn1c(C(=O)N2CCC(C(=O)NCCc3ccc(S(N)(=O)=O)cc3)CC2)cc2sccc21,.
Cn1ccnc1C(=O)N1CCCN(S(C)(=O)=O)C(c2ccccc2)CC(=O)NCC1 (centres undefined),.
CCCN1CCN(CCCNC(=O)c2cc3c(s2)-c2ccccc2OC3)CC1,.
CCOc1cccc(CNC(=O)[C@@]23CCCC[C@H]2N(C)C(=O)CC3)c1,.
CC(C)C1=NS(=O)(=O)c2cc(NC(=O)c3ccco3)ccc2N1c1ccccc1,.
O=C(c1n[nH]c2c1CCCC2)N1CCC2(CC1)NC(=O)N(c1ccccc1)N2,3.2µM
